Measured values reported in the supplement of paper PMC6555819.

Legend:
Assay in all cases: PBM binding z-score (relative to random genomic background probes); higher = stronger binding; sequences stand for … in GC…GCGATTGACAGCGTAGAATGAAGG
[1] = tested on: FXR:RXRa (NR concentration 270 nM, RXRa partner concentration 90 nM)
In short: (§1)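 Custom Agilent 4×180K protein-binding microarrays carried double-stranded probes, each with a 34-nt variable region. These regions held direct-repeat seeds, single-nucleotide variants, half-site ablations and random human genomic background sequences. Ligand-free nuclear receptor dimers were incubated on the arrays for 1 h, antibodies against each partner (one per run) detected binding, and scanned fluorescence was regression-normalized. Binding z-scores take the random background probes as reference.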

[2] = tested on: LXRa:RXRa (NR concentration 270 nM, RXRa partner concentration 90 nM)
In short: as §1

[3] = tested on: LXRa homodimer (NR concentration 270 nM)
In short: as §1

[4] = tested on: LXRb:RXRa (NR concentration 270 nM, RXRa partner concentration 90 nM)
In short: as §1

[5] = tested on: LXRb homodimer (NR concentration 270 nM)
In short: as §1

[6] = tested on: PPARa:RXRa (NR concentration 270 nM, RXRa partner concentration 90 nM)
In short: as §1

[7] = tested on: PPARg:RXRa (NR concentration 180 nM, RXRa partner concentration 90 nM)
In short: as §1

[8] = tested on: PPARg:RXRa 270nM:90nM, anti-RXR (NR concentration 270 nM, RXRa partner concentration 90 nM)
In short: as §1

[9] = tested on: PPARg:RXRa 30nM:10nM, anti-RXR (NR concentration 30 nM, RXRa partner concentration 10 nM)
In short: as §1

[10] = tested on: PPARg:RXRa 90nM:30nM, anti-RXR (NR concentration 90 nM, RXRa partner concentration 30 nM)
In short: as §1

In the case of ATCTCTAGGTAACCAAGGTCAGTGAATGCCGAAC, the PBM binding z-score [1] is reported as 1.59, the PBM binding z-score [2] is reported as 2.3 and the PBM binding z-score [3] is reported as 1.46. The PBM binding z-score [4] was 1.91, the PBM binding z-score [5] was 0.895 and the PBM binding z-score [6] was 2.72. The PBM binding z-score [7] was 1.79, the PBM binding z-score [8] was 1.92 and the PBM binding z-score [9] was 0.476. It also gave a PBM binding z-score [10] of 1.39.
For CCGACAGGGGCATAAGGTTACCATAAGCCAGCCC, the PBM binding z-score [1] was 0.857, the PBM binding z-score [2] was 2.05 and the PBM binding z-score [3] was -0.0589. It also gave a PBM binding z-score [4] of 1.1, a PBM binding z-score [5] of -1.11 and a PBM binding z-score [6] of 1.9. It also gave a PBM binding z-score [7] of 1.11, a PBM binding z-score [8] of 0.825 and a PBM binding z-score [9] of -0.159. It also gave a PBM binding z-score [10] of 0.389.
Sequence CCACACAGGTGAAAGGTAACTCAGTCTGGTACGC has a PBM binding z-score [1] of 1.02, a PBM binding z-score [2] of 1.03 and a PBM binding z-score [3] of 0.186. It also gave a PBM binding z-score [4] of 1.15, a PBM binding z-score [5] of -0.0183 and a PBM binding z-score [6] of 3.42. For the same sequence, the PBM binding z-score [7] was 5.45, the PBM binding z-score [8] was 5.54 and the PBM binding z-score [9] was 3.68. The PBM binding z-score [10] was 5.21.
CCTAGTGGGCCATCAGGTCATTGATATCAACGTT showed a PBM binding z-score [1] of 1.47, a PBM binding z-score [2] of 1.04 and a PBM binding z-score [3] of 0.915. It also gave a PBM binding z-score [4] of 1.63, a PBM binding z-score [5] of -0.159 and a PBM binding z-score [6] of 2.74. It also gave a PBM binding z-score [7] of 3.06, a PBM binding z-score [8] of 3.69 and a PBM binding z-score [9] of 1.05. The PBM binding z-score [10] was 2.74.
With AAAATGAGGTTATTAAGATCAGGGAATTGCGGTC the PBM binding z-score [1] was 1.95, the PBM binding z-score [2] was 1.63 and the PBM binding z-score [3] was 0.3. For the same sequence, the PBM binding z-score [4] was 1.44, the PBM binding z-score [5] was -0.0347 and the PBM binding z-score [6] was 2.8. The PBM binding z-score [7] was 2.05, the PBM binding z-score [8] was 2.19 and the PBM binding z-score [9] was 0.556. The PBM binding z-score [10] was 1.48.
AGAATGAGGTTACCAAACATCAGGGAAACGCTTG was tested, and the PBM binding z-score [1] was 2.02, the PBM binding z-score [2] was 2 and the PBM binding z-score [3] was -0.389. For the same sequence, the PBM binding z-score [4] was 1.31, the PBM binding z-score [5] was -0.323 and the PBM binding z-score [6] was 3.21. For the same sequence, the PBM binding z-score [7] was 2.42, the PBM binding z-score [8] was 2.19 and the PBM binding z-score [9] was 1.04. For the same sequence, the PBM binding z-score [10] was 1.8.
For ACTATTAGTTGACTTAGGGAAACCGATACGACGC, the PBM binding z-score [1] was 0.197, the PBM binding z-score [2] was 0.155 and the PBM binding z-score [3] was 0.512. The PBM binding z-score [4] was 0.0262, the PBM binding z-score [5] was 0.742 and the PBM binding z-score [6] was -0.255. The PBM binding z-score [7] was 0.843, the PBM binding z-score [8] was 0.171 and the PBM binding z-score [9] was 0.193. It also gave a PBM binding z-score [10] of 0.259.
Work on GATACAAGGTCAAGGCCAGAGTACGCGTATTGAT yielded a PBM binding z-score [1] of 7.16, a PBM binding z-score [2] of 5.44 and a PBM binding z-score [3] of 1.37. For the same sequence, the PBM binding z-score [4] was 4.03, the PBM binding z-score [5] was 0.481 and the PBM binding z-score [6] was 5.49. For the same sequence, the PBM binding z-score [7] was 5.86, the PBM binding z-score [8] was 5.56 and the PBM binding z-score [9] was 2.28. For the same sequence, the PBM binding z-score [10] was 4.41.
In the case of CGTCCAAGCTCAAAGGTCAGTGAAGAGATGACGG, the PBM binding z-score [1] is reported as 3, the PBM binding z-score [2] is reported as 2.95 and the PBM binding z-score [3] is reported as 0.546. The PBM binding z-score [4] was 2.8, the PBM binding z-score [5] was 0.14 and the PBM binding z-score [6] was 3.99. It also gave a PBM binding z-score [7] of 3.03, a PBM binding z-score [8] of 4.16 and a PBM binding z-score [9] of 2.1. For the same sequence, the PBM binding z-score [10] was 3.97.
Sequence CCGACTGGGGGAGAAAGGTTACCATACCATCCGG has a PBM binding z-score [1] of 1.31, a PBM binding z-score [2] of 1.61 and a PBM binding z-score [3] of 0.182. For the same sequence, the PBM binding z-score [4] was 2.9, the PBM binding z-score [5] was 4.09 and the PBM binding z-score [6] was 3.66. For the same sequence, the PBM binding z-score [7] was 3.97, the PBM binding z-score [8] was 6.01 and the PBM binding z-score [9] was 4.46. The PBM binding z-score [10] was 6.42.
With AGAACGAGGGCACGCTGAGTTGATGGCAGAGTAG the PBM binding z-score [1] was 0.805, the PBM binding z-score [2] was 0.828 and the PBM binding z-score [3] was -0.81. The PBM binding z-score [4] was 0.0668, the PBM binding z-score [5] was -1.05 and the PBM binding z-score [6] was 2.22. The PBM binding z-score [7] was 2.22, the PBM binding z-score [8] was 1.63 and the PBM binding z-score [9] was 0.228. The PBM binding z-score [10] was 1.27.
Work on TTACCAAGGTGAAGGTCGTTGCTCCCTCTGTAGA yielded a PBM binding z-score [1] of 2.26, a PBM binding z-score [2] of 1.91 and a PBM binding z-score [3] of 0.0546. It also gave a PBM binding z-score [4] of 1.46, a PBM binding z-score [5] of -0.474 and a PBM binding z-score [6] of 2.7. The PBM binding z-score [7] was 2.96, the PBM binding z-score [8] was 4.34 and the PBM binding z-score [9] was 2.21. For the same sequence, the PBM binding z-score [10] was 3.83.
